WT yeast gro inh: growth inhibition of WT yeast, mitochondrial fusion screen; 190,000 tested, 2.1% active; inhibition, % at 10 µM; AID 1362; mitochondrial fusion phenotypic screen, WT strain; in the data active means inhibition above about 58%; tested in S. cerevisiae
CHOP inhibitor: blocks CHOP induction under ER stress; CHO-K1 CHOP-promoter luciferase, tunicamycin-induced, 15-18 h; inhibition, % at 10 µM; 220,000 tested, 3.8% active; AID 2732;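 active means compounds that reduced the stress-induced luciferase reporter signal by more than about 70% of percent inhibition, limit read from the data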;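 further: 0% = tunicamycin plus vehicle and 100% = wells without tunicamycin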
RAM inhibit: inhibitors of the yeast RAM network. 190,000 tested, 1.8% active. S. cerevisiae dse1pr::URA3 reporter, 5-FOA growth OD615, 2 d; analog-sensitive cbk1-as2 kinase mutant strain. inhibition, % at 50 µM;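 active means inhibition above a set limit, 3 SD over mean compound inhibition, cut at about 8.4% in these data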;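 further: 0% = DMSO-only wells with no growth and 100% = 10 µM 1-NA-PP1 full growth; inhibition rescues growth on 5-FOA so higher OD means more RAM inhibition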
Lmaj promast: Leishmania major promastigote growth inhibition; inhibition, % at 10 µM; Leishmania major promastigotes, resazurin fluorescence viability; 200,000 tested, 9% active; AID 1063; in the data active means inhibition above about 50%;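 further: promastigotes grown with compound for 44 hours at 28 °C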
Active calls of the source: *; nt = no result shown. Shown are actives, neighbours in structure and some others; about 13% of the full set was active somewhere.

SMILES | WT yeast gro inh | CHOP inhibitor | RAM inhibit | Lmaj promast
COc1ccccc1NC(=O)C1=C(C)NC(=O)NC1c1cccs1 (configuration not stated) | -4 | 0 | 0 | 2
Cc1cc(C(=O)NCCc2ccccc2)c2cc(F)ccc2n1 | 2 | 14 | 0 | -6
O=c1[nH]c(SCc2ccc(Cl)cc2)nc2ccccc12 | 16 | 19 | 5 | -4
COC(CNC(=O)c1ccc(N2CCc3ccccc32)c([N+](=O)[O-])c1)OC | -25 | 52 | -1 | 96*
NC(=O)c1ccccc1N/C=C/C(=O)c1ccccc1 | 22 | 18 | -1 | -2
CCOC(=O)C1CCN(Cc2ccc(F)cc2F)CC1 | 0 | 27 | 2 | 89*
COCC(=O)N1CCCC(C(=O)c2ccc3c4c(cccc24)CC3)C1 (configuration not stated) | 13 | 16 | 0 | -2
O=C(NNC(=O)c1ccccc1O)c1ccco1 | 7 | -24 | 2 | 0
O=C(CSC1=Nc2ccccc2C2CC=NN12)Nc1ccc2c(c1)OCO2 (configuration not stated) | 29 | -73 | 2 | 55*
COc1cc(NC(=S)Nc2cccc(Cl)c2Cl)c(OC)cc1Cl | -7 | 68 | 5 | 59*
NS(=O)(=O)c1ccc(N2N=C(c3ccccc3)CC2c2cccc(F)c2)cc1 (configuration not stated) | 85* | 83* | 6 | 41
COc1ccc(N=C2SC(CC(=O)Nc3ccc(F)cc3)C(=O)N2Cc2ccco2)cc1 (configuration not stated) | 3 | 58 | 4 | 21
Cc1ccc(-c2nc3ccc(NS(=O)(=O)c4ccccc4)cc3[nH]2)o1 | -11 | 4 | 2 | 9
COCCN=C1Sc2nc3cc(C)c(C)cc3cc2CN1Cc1cccs1 | nt | -56 | nt | nt
CCCCCN1C=CC(=C2C(=O)c3ccccc3C2=O)C=C1 | 58* | 98* | 5 | 12
O=C(/C=C/c1ccccc1)N/C(=C/c1ccccc1)C(=O)NCCCO | 9 | 21 | -1 | -1
CC(=O)Nc1cccc(OCCCNC(=O)c2cccc3ccccc23)c1 | nt | -8 | nt | nt
CCOC(=O)C1=C(C)Nc2nc3ccccc3n2C1c1ccccc1 (configuration not stated) | -7 | 78* | 2 | -3
COC(=O)c1ccc(N=c2sc(C(=O)OC)cc(=O)n2C)cc1 | 4 | -32 | 0 | 7
Cc1ccc2sc(N(CCCN(C)C)C(=O)c3ccc(S(=O)(=O)N(C)C)cc3)nc2c1C | 6 | -7 | 0 | 74*
c1ccc(COc2ccc(CNCc3cccnc3)cc2)cc1 | 44 | -28 | 3 | 99*
CCOC(=O)C1CCN(C(c2cc3c(C)ccc(C)c3[nH]c2=O)c2nnnn2C2CCCCC2)CC1 (configuration not stated) | 36 | 68 | 3 | 99*
